Source: PubChem BioAssay (Sanford-Burnham Center for Chemical Genomics)
Only some compounds are listed: those with a hit (about 2% of all), similar ones and a draw of the others.
A3A deaminase – APOBEC3A ssDNA deaminase inhibitors, primary screen, selectivity assay for APOBEC3G inhibitor project, biochemical, FAM/TAMRA oligo cleavage fluorescence; DNA dC->dU-editing enzyme APOBEC-3A (Homo sapiens), P31941; recombinant A3A, FAM/TAMRA ssDNA deamination fluorescence; inhibition, % at 20 µM; hit rate 0.41% among 330,000; AID 493011, 2011;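 active means at least 40% inhibition at 20 µM here, with at most 30% in a related deaminase screen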
Neddylation inh – inhibitors of cullin neddylation, primary screen, biochemical, TR-FRET, uHTS, NAE and Ubc12; NEDD8-conjugating enzyme Ubc12 (Homo sapiens) + NEDD8-activating enzyme E1 regulatory …; inhibition, % at 25 µM; hit rate 0.58% among 360,000; AID 651699, 2012; in the data active means inhibition above about 36%
APOBEC3G inh – APOBEC3G DNA deaminase inhibitors, primary screen, biochemical, fluorescence, single-stranded DNA substrate, uHTS | inhibition, % at 20 µM | hit rate 0.28% among 330,000 | DNA dC->dU-editing enzyme APOBEC-3G (Homo sapiens), Q9HC16 | AID 493012, 2011 | recombinant A3G, ssDNA deamination FAM/TAMRA fluorescence;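 active means inhibition of at least 40% at 20 µM, with no more than 30% in the related APOBEC3A deaminase screen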
NPR2 activator – human GC-B receptor activators, primary screen, HEK293 GC-B cells, cGMP TR-FRET, EC30 CNP. AID 1920062, 2024. hit rate 0.11% among 370,000. activation, % at 10 µM. 0% at EC30 CNP, 100% saturating CNP;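 active means activation at 10 µM reaching about 35% in either raw or pattern-adjusted values, limit read from the data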
GC-A act – GC-A stimulated cGMP production enhancers – HEK293 GC-A cells, cGMP TR-FRET, EC30 ANP, primary screen | Atrial natriuretic peptide receptor 1 (Homo sapiens), P16066 | 0% at EC30 ANP, 100% saturating ANP | activation, % at 10 µM | hit rate 0.14% among 370,000; in the data active means activation above about 40%
Target sequence (P16066 whole entry, looked up): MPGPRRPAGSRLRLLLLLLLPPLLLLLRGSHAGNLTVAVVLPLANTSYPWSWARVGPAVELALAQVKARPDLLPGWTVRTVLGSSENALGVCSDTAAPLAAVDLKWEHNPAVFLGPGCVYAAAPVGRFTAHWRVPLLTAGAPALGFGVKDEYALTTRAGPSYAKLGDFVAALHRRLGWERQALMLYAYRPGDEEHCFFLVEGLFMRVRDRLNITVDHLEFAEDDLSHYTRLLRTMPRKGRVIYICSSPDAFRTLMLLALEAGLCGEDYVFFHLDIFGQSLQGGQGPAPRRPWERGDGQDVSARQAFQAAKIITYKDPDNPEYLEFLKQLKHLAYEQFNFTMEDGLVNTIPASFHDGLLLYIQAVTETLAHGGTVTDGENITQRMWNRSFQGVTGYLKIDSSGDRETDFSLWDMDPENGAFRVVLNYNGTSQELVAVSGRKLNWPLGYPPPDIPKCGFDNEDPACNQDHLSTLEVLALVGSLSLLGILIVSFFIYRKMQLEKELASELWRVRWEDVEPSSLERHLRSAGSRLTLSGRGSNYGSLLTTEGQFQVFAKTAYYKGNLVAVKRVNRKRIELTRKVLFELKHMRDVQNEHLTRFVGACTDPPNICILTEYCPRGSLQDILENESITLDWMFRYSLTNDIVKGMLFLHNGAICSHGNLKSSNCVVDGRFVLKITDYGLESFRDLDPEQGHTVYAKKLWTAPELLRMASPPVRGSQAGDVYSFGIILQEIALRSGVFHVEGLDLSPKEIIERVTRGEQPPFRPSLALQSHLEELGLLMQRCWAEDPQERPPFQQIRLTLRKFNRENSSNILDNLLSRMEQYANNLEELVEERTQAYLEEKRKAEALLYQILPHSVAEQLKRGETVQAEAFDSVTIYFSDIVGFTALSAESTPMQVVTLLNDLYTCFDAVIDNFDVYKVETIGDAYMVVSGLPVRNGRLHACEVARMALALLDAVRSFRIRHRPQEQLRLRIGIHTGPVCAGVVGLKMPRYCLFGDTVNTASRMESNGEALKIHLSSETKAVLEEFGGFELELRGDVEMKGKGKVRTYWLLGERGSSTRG
PfG6PD inh – PfG6PD enzyme inhibitors, primary screen, biochemical, fluorescence intensity, uHTS | PfGluPho enzyme, NADPH resazurin-diaphorase fluorescence | inhibition, % at 20 µM | hit rate 0.78% among 350,000 | AID 504690, 2011;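 active means inhibition reaching at least a set limit at 20 µM in the primary screen, cut at about 59% in these data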
APOBEC3A confirm – APOBEC3A deaminase inhibitors, retest, confirmation, selectivity assay for APOBEC3G inhibitor project, biochemical, single concentration, fluorescence readout | recombinant A3A, ssDNA deaminase UDG fluorescence assay | inhibition, % at 20 µM | shares compounds with A3A deaminase | hit rate 63% among 1,400;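 active means inhibition reaching a set limit, 80% of the first screen's cutoff, at 20 µM in any replicate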
UDG A3A counter – E. coli UDG inhibitors, confirmation, counter-screen for APOBEC3A inhibitor project, biochemical, single concentration, fluorescence, FAM/TAMRA oligo | 1,000 tested, under 10 active | UDG counterscreen, FAM/TAMRA uracil oligo fluorescence | inhibition, % at 20 µM | shares compounds with A3A deaminase; call rule not given here
Of the large screens only hits and unclear results are named; the others gave an inactive call (follow-up assays come after a bar, where shown).

CCOc1ccc(NC(=O)CC2C(=O)N(c3ccccc3)C(=O)N2CCc2cccs2)cc1 (configuration not stated)	A3A deaminase 72 | APOBEC3A confirm inactive | UDG A3A counter inactive
Cc1nc(N2CCCCC2C)c2nnn(Cc3ccccc3)c2n1 (configuration not stated)	none (no result: A3A deaminase, Neddylation inh, APOBEC3G inh, PfG6PD inh)
Cc1ccc(-c2cc(-c3nnc(SCC(=O)N4c5ccccc5Sc5ccc(Cl)cc54)n3N)[nH]n2)cc1	none (no result: A3A deaminase, Neddylation inh, APOBEC3G inh, PfG6PD inh)
O=C1OC(c2ccc(Cl)cc2)=C/C1=C/c1cccnc1	A3A deaminase 62 | APOBEC3A confirm 37 | UDG A3A counter inactive
CC1CCN(c2ccc(C(=O)O)cc2NS(=O)(=O)c2ccc(C(C)(C)C)cc2)CC1	none (no result: A3A deaminase, Neddylation inh, APOBEC3G inh, PfG6PD inh)
CN(C)CCCN1C(=O)C(=O)/C(=C(/O)c2ccncc2)C1c1ccccc1 (configuration not stated)	none
CCCCN(C(=O)c1ccc([N+](=O)[O-])o1)c1c(N)n(CC(C)C)c(=O)[nH]c1=O	A3A deaminase 44.0 (no result: PfG6PD inh) | APOBEC3A confirm inactive
Cc1cc(C)c(CSc2ncnc3nc[nH]c23)c(C)c1	A3A deaminase 52.6 | APOBEC3A confirm inactive
O=[N+]([O-])c1ccc(CN2CCN(c3ccccc3Cl)CC2)o1	A3A deaminase 53.7 | APOBEC3A confirm inactive
Cc1ccc2ncccc2c1NS(=O)(=O)c1ccccc1	A3A deaminase 43.2 | APOBEC3A confirm inactive
N#C/C(=C\c1c(N2CCCCCC2)nc2ccccn2c1=O)C(=O)NC1CCS(=O)(=O)C1 (configuration not stated)	A3A deaminase 44 | APOBEC3A confirm inactive | UDG A3A counter inactive
COC(=O)c1ccccc1NC(=O)c1noc2c1CCC2	A3A deaminase 59 | APOBEC3A confirm 47
CN(c1ccc(Br)cc1)S(=O)(=O)c1ccc2[nH]cc(C(=O)NCCN3CCOCC3)c(=O)c2c1	A3A deaminase 42.0 | APOBEC3A confirm inactive
C=CCC12C=C(OC)C(=O)C(C1=O)C1c3ccccc3CC12 (configuration not stated)	none (no result: A3A deaminase, Neddylation inh, APOBEC3G inh, PfG6PD inh)
CCOC(=O)c1ccc2c(c1)n(CC)c(/C=C/N(C)c1ccccc1)[n+]2CC	A3A deaminase 57.4 | APOBEC3A confirm 78.6 | UDG A3A counter inactive
NCC(O)CN(c1ccccc1)c1ccccc1 (configuration not stated)	none
Cn1c(SCC(=O)N2CCOCC2)nnc1-c1ccccc1	A3A deaminase 54 | APOBEC3A confirm inactive
COC(=O)c1ccc(N2NC(=O)/C(=C/c3ccc(-c4ccc(Cl)c(C(=O)O)c4)o3)C2=O)cc1	A3A deaminase 59 | APOBEC3A confirm 70 | UDG A3A counter inactive
CCN(CC(=O)Nc1c(F)cccc1F)C(=O)CCNS(=O)(=O)c1ccc(C)c(C)c1	A3A deaminase 49.1 | APOBEC3A confirm inactive | UDG A3A counter inactive
O=C(Nc1nc2c(s1)CCCC2)C1CCCN1C(=O)c1cccs1 (configuration not stated)	A3A deaminase 53.6 | APOBEC3A confirm 45.6 | UDG A3A counter inactive
O=C1C2C3C=CC(C3)C2C(=O)N1c1ccncc1 (configuration not stated)	A3A deaminase 82.7 | APOBEC3A confirm inactive | UDG A3A counter inactive
Cc1ccc(-n2c(SCC(=O)NN=Cc3ccc(-c4ccccc4)cc3)nnc2-c2ccccc2)cc1	none (no result: A3A deaminase, Neddylation inh, APOBEC3G inh, PfG6PD inh)
CCCCc1ccc2nc(NC(=O)c3cccs3)sc2c1	none (no result: A3A deaminase, Neddylation inh, APOBEC3G inh, PfG6PD inh)
COc1cc(Cn2cc([C@]34C[C@H]5C(=O)N(C)CC(=O)N5[C@H]3N(S(=O)(=O)c3ccccc3)c3ccccc34)c3ccccc32)cc(OC)c1	none (no result: A3A deaminase, Neddylation inh, APOBEC3G inh, PfG6PD inh)
COCC(=O)NCCc1ccc(S(N)(=O)=O)cc1	none
CCn1c2ccccc2c(=O)c2ccccc21	A3A deaminase 64.4 (not shown: Neddylation inh) | APOBEC3A confirm inactive
Cc1ccc2c(c1)C1CN(C)CCC1N2CC(=O)N(C)c1ccccc1 (configuration not stated)	A3A deaminase 51 | APOBEC3A confirm 50 | UDG A3A counter inactive
Cn1c(SCC(=O)Nc2ccc3c(c2)oc2ccccc23)nnc1-c1ccccc1	A3A deaminase 46.0 | APOBEC3A confirm 60.2 | UDG A3A counter inactive
Cc1ccc(NC(=O)C2CC3CCC2C3)c(C)c1 (configuration not stated)	none (no result: A3A deaminase, Neddylation inh, APOBEC3G inh, PfG6PD inh)
CCNC(=O)COC(=O)c1cc(-c2ccco2)nc2ccccc12	A3A deaminase 53.4 | APOBEC3A confirm 33.9 | UDG A3A counter inactive
Cc1cccc(CC(=O)N2CCC(N3CCC(C(=O)N4CCOCC4)CC3)CC2)c1	A3A deaminase 98 | APOBEC3A confirm inactive | UDG A3A counter inactive
COC(=O)CSc1nnc(SCc2ccccc2)s1	none
COc1ccccc1NC(=O)c1ccc(NC(=O)C2CC2)cc1	none (no result: A3A deaminase, APOBEC3G inh)
CC(=O)Nc1cccc(C(C)C2=CCCCC2)c1 (configuration not stated)	none (no result: A3A deaminase, Neddylation inh, APOBEC3G inh, PfG6PD inh)
CC(=O)c1cccc(-c2cnc3c(NC=O)cc(-c4ccc(F)cc4)cn23)c1	none (no result: A3A deaminase, APOBEC3G inh, PfG6PD inh)
Cc1ccc(-n2c(=S)[nH]c3sc4c(c3c2=O)CCc2ccccc2-4)cc1	none
O=C(OCc1cn(Cc2cccc(F)c2)nn1)N1CCCCC1	none (no result: A3A deaminase, Neddylation inh, APOBEC3G inh, PfG6PD inh)
C/C(=N\NC(=O)c1ccc(NS(=O)(=O)c2cccs2)cc1)c1ccccc1	none
Cc1c(CC(=O)O)c(=O)oc2c(C)c(OCc3nn[nH]n3)ccc12	none (not shown: Neddylation inh)
Nc1nc2c(s1)CCCCCCCCCC2	A3A deaminase 49.5 | APOBEC3A confirm 37.8 | UDG A3A counter inactive
